Screens: PubChem, National Center for Advancing Translational Sciences (NCATS)
HepG2 viability – qHTS for Inhibitors of TGF-b: Cytotox Counterscreen | 410,000 tested, 0.76% active | AID 588856, 2011 | Potency, µM (series often up to 46.1 µM), inactives show at the highest dose activity change, negative = cytotoxicity, hits mostly cytotoxic | HepG2 CAGA-GFP viability, ATP luminescence, 18 h; also: potency is read from the fitted curve at half-maximal effect
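HepG2 CAGA-GFP cells (1000/well, DMEM with 1% FBS) received compound, then TGF-beta at 500 pg/mL final, and were incubated 18 hours at 37 degrees C. Viability was read by CellTiter-Glo luminescence. Media-only wells were set as complete cell-killing and DMSO as no toxicity.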
DT40 TDP1 CPT – qHTS for Inhibitors of human tyrosyl-DNA phosphodiesterase 1 (TDP1): qHTS in cells in presence of CPT. chicken DT40 Tdp1-/-;hTDP1 cells + 20 nM CPT, ATP luminescence, 48 h. Potency, µM (top dose mostly 46.2 µM), for inactives: at the highest dose activity change, negative = growth inhibition, hits mostly inhibitors. 420,000 tested, 12% active. AID 686979, 2013; also: potency is read from the fitted curve at half-maximal effect; % is scaled to controls: 0 for no effect and ±100 for the full control effect; nearly all actives have a fitted effect of over 55% in size
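Chicken DT40 Tdp1-/- cells complemented with human TDP1, 400 cells/well, exposed to compounds plus 20 nM camptothecin for at least 48 h at 37 C; viability read as ATP content by CellTiter-Glo luminescence.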
DT40 TDP1 no CPT – qHTS for Inhibitors of human tyrosyl-DNA phosphodiesterase 1 (TDP1): qHTS in cells in absence of CPT | DT40 Tdp1-/- hTDP1 cells, no CPT, ATP luminescence, 48 h | Potency, µM (doses to about 46.2 µM), without a hit: at the top dose activity change, negative = growth inhibition, usual class: inhibitors | 420,000 tested, 15% active | AID 686978, 2013; also: potency is read from the fitted curve at half-maximal effect; % is scaled to controls: 0 for no effect and ±100 for the full control effect; nearly all actives have a fitted effect of over 55% in size
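No-CPT arm: Tdp1-/-;hTDP1 DT40 cells (400/well) plus compounds, incubated ≥48 hr at 37 °C. Readout CellTiter-Glo luminescence.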
IL1B secr inh – qHTS for Inhibitors of Inflammasome Signaling: IL-1-beta AlphaLISA Primary Screen | THP-1 LPS/ATP IL-1B secretion, AlphaLISA, 16 h; active compounds read low | activity change, % at 57.5 µM | 360,000 tested, 4.7% active | AID 743279, 2014; in the data active = activity change below about -50%; inconclusive = mostly about -30% to -49%; also: % is scaled to controls: 0 for no effect and ±100 for the full control effect
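THP-1 cells pretreated 1 hr with compounds (up to 57.5 uM final), then stimulated with LPS (250 ng/mL final) plus ATP (1.25 mM final); secreted IL-1B measured by AlphaLISA after 16 hr, decreased signal indicating inhibition.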
TDP1 block – qHTS Assay for Inhibitors of Tyrosyl-DNA Phosphodiesterase (TDP1) | recombinant TDP1, AlphaScreen DNA substrate cleavage | 350,000 tested, 0.28% active | AID 485290, 2010 | Tyrosyl-DNA phosphodiesterase 1 (Homo sapiens), Q9NUW8 | Potency, µM (series often up to 130 µM), for the others: at the highest dose activity change, negative = inhibition, actives largely listed as inhibitors; also: potency is read from the fitted curve at half-maximal effect; % is scaled to controls: 0 for no effect and ±100 for the full control effect; nearly all actives have a fitted effect of over 40% in size
Target sequence (Q9NUW8 whole entry, looked up): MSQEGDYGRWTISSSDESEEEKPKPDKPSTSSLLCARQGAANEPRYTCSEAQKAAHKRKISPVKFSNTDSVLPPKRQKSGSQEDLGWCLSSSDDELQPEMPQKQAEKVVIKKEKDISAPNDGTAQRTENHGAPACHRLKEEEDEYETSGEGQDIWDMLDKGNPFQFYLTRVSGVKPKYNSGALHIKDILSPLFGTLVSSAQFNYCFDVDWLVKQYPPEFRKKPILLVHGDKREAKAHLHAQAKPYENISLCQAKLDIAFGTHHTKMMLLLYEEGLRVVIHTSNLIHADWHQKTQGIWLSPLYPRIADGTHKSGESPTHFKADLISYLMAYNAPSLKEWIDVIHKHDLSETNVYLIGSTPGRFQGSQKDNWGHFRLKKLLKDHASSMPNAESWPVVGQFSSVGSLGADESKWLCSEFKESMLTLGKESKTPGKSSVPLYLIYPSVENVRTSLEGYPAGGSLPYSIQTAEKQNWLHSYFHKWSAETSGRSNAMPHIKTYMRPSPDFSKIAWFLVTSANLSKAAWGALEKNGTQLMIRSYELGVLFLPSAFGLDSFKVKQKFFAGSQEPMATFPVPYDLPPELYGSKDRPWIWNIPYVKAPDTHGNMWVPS
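Recombinant E. coli-expressed Tdp1 (1 nM) preincubated with compound 15 min at RT, then 5'-biotin/3'-phosphotyrosine-FITC DNA substrate (15 nM) added for 5 min. AlphaScreen beads (10 ug/ml) added, 10 min RT; tyrosine-FITC cleavage read as signal loss.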
TGFb SMAD3 inh – qHTS for Inhibitors of TGF-b | 410,000 tested, 1.2% active | HepG2 CAGA-GFP TGF-b/SMAD3 reporter, GFP fluorescence, 18 h; TGF-beta stimulated, 500 pg/mL final | Potency, µM (top dose mostly 46.1 µM), for the others: at the top dose activity, negative = inhibition, actives largely listed as inhibitors; also: potency is read from the fitted curve at half-maximal effect; % is scaled to controls: 0 for no effect and ±100 for the full control effect; nearly all actives have a fitted effect of over 65% in size
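HEPG2 CAGA-GFP, 1000 cells/well; 2 h settle, 37 C; cpd via pin tool; TGF-b 500 pg/mL final; 18 h, 37 C; GFP imaging ex488/em500-530; %Activity normalised to -TGF-b and +DMSO controls; CRC fit, curve class.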
The depositor's hits bear a star. This is a sample that favours compounds with a hit; in the whole collection about 18% have one here. Unless noted, calls follow the shape of the dose curve; as a rule, active = well fitted curve in the direction sought with a large enough effect; inconclusive = small, poorly fitted or top-dose-only effect, or another doubt; inactive = no such curve, though single readings can be large; an effect the other way counts as inactive or inconclusive.

For Cc1cccc(C)c1C(O)c1ncc(-c2cccc3ccccc23)[nH]1 (stereo not given) the results were HepG2 viability -37%, DT40 TDP1 CPT 21µM*, DT40 TDP1 no CPT 16µM*, IL1B secr inh -11 and TGFb SMAD3 inh 1%.
Screening CCOC(=O)c1c(C)[nH]c(C)c1C(=O)CN1C(=O)NC(CC(C)C)C1=O (stereo not given) returned HepG2 viability -15%, DT40 TDP1 CPT 10µM*, DT40 TDP1 no CPT inconclusive, IL1B secr inh 9, TDP1 block 1% and TGFb SMAD3 inh -10%.
COc1ccc(N2CCN(C(=O)COC(=O)c3ccc(-n4nc(C)cc4C)cc3)CC2)cc1 was read as HepG2 viability -2%, DT40 TDP1 CPT inconclusive, DT40 TDP1 no CPT -7%, IL1B secr inh -12, TDP1 block 4% and TGFb SMAD3 inh 0%.
`CC1CCCC(NC(=O)c2cccc(S(=O)(=O)N3CCOCC3)c2)C1C` (stereo not given) gave HepG2 viability 4%, DT40 TDP1 CPT inconclusive, DT40 TDP1 no CPT inconclusive, IL1B secr inh -16 and TGFb SMAD3 inh -3%.
Cc1ccc(S(=O)(=O)N2[C@H](CC(=O)OCc3ccccc3)OC[C@@H]2C(C)C)cc1 was read as DT40 TDP1 CPT 21µM*, DT40 TDP1 no CPT 23µM* and IL1B secr inh -22.
CC(NNC(=S)N1CCCCCC1)c1ccc2ccccc2n1 (stereo not given) was read as HepG2 viability -14%, DT40 TDP1 CPT 0.0082µM*, DT40 TDP1 no CPT 0.0082µM*, IL1B secr inh 85 and TGFb SMAD3 inh inconclusive.
Screening O=C(Nc1nnc(-c2ccccn2)o1)c1cccc(Br)c1 returned HepG2 viability -13%, DT40 TDP1 CPT 21µM*, DT40 TDP1 no CPT inconclusive, IL1B secr inh -7, TDP1 block 5% and TGFb SMAD3 inh 0%.
`O=C(C1=C(O)C(=O)N(CC2CCCO2)C1c1ccccc1F)c1ccco1` (stereo not given) gave HepG2 viability 11%, DT40 TDP1 CPT 1%, DT40 TDP1 no CPT -26%, IL1B secr inh -94* and TGFb SMAD3 inh 8%.
Screening CCCc1nc(SCC(=O)Nc2cc(C)on2)c2c(=O)n(C)c(=O)n(C)c2n1 returned HepG2 viability 3%, DT40 TDP1 CPT inconclusive, DT40 TDP1 no CPT inconclusive, IL1B secr inh 22, TDP1 block 1% and TGFb SMAD3 inh 4%.
Screening C[C@@H]1CN([C@H](C)CO)C(=O)CCCn2cc(nn2)CO[C@H]1CN(C)C(=O)c1ccncc1 returned HepG2 viability -2%, DT40 TDP1 CPT -2%, DT40 TDP1 no CPT -12%, IL1B secr inh -5 and TGFb SMAD3 inh 17%.
`COc1cccc(-n2c([S-])c(C(=O)Nc3ccc(S(=O)(=O)N4CCOCC4)cc3)[n+]3cc(C(N)=O)ccc23)c1` gave HepG2 viability -10%, DT40 TDP1 CPT -30%, DT40 TDP1 no CPT inconclusive, IL1B secr inh 1, TDP1 block 0% and TGFb SMAD3 inh 1%.
COc1ccc(CN(Cc2ccccc2)S(=O)(=O)c2ccccc2)cc1COc1ccc(NC(C)=O)cc1 was read as TDP1 block 1%.
Screening O=C(O)c1ccc2c(c1)S(=O)(=O)c1cc(N3CCN(c4cnccn4)CC3)ccc1C2=O returned HepG2 viability 2%, DT40 TDP1 CPT -3%, DT40 TDP1 no CPT -11%, IL1B secr inh 1 and TGFb SMAD3 inh 9%.
COc1cccc(NC(=O)Cn2c(=O)n(Cc3ccc(C(=O)NCc4ccc(C)cc4)cc3)c(=O)c3ccccc32)c1 was read as HepG2 viability -1%, DT40 TDP1 CPT -9%, DT40 TDP1 no CPT -10%, TDP1 block 8% and TGFb SMAD3 inh inconclusive.
`Cc1ccccc1-n1c(=O)c2c3c(sc2n2cnnc12)CCCC3` gave HepG2 viability 10%, DT40 TDP1 CPT 15µM*, DT40 TDP1 no CPT 16µM* and TGFb SMAD3 inh 5%.
For CSc1nnc(-c2cccs2)n1C the results were HepG2 viability 6%, DT40 TDP1 CPT 4%, DT40 TDP1 no CPT -16%, IL1B secr inh -11, TDP1 block -4% and TGFb SMAD3 inh 1%.
Screening Cc1ccc(NC(=O)Cc2csc(C)n2)c(C)c1 returned HepG2 viability -13%, DT40 TDP1 CPT 5%, DT40 TDP1 no CPT -11%, TDP1 block 5% and TGFb SMAD3 inh -28%.
`N#Cc1ccc(-c2nc3ccc(Cl)cn3c2Cc2ccccc2)cc1` gave HepG2 viability -14%, DT40 TDP1 CPT 21µM*, DT40 TDP1 no CPT inconclusive, IL1B secr inh -14 and TGFb SMAD3 inh -12%.
Screening CC1CC(C)CN(C(=O)c2ccc3c(c2)N(Cc2ccccc2)CCS3)C1 (stereo not given) returned HepG2 viability -72%, DT40 TDP1 CPT inconclusive, DT40 TDP1 no CPT inconclusive, IL1B secr inh inconclusive, TDP1 block 5% and TGFb SMAD3 inh inconclusive.
Screening Cc1ccc2c(C)nc(/N=C(\N)NC(=O)N3c4ccccc4Sc4ccccc43)nc2c1 returned HepG2 viability -1%, DT40 TDP1 CPT inconclusive, DT40 TDP1 no CPT 21µM*, IL1B secr inh -15, TDP1 block -3% and TGFb SMAD3 inh 7%.
For C=CCSC1=Nc2cc(OC)c(OC)cc2C2=NC(=O)CN12 the results were HepG2 viability -73%, DT40 TDP1 CPT inconclusive, DT40 TDP1 no CPT 10µM*, IL1B secr inh 3, TDP1 block 3% and TGFb SMAD3 inh -3%.
Screening COc1ccc(S(=O)(=O)Nc2cccc(-c3ccc4nncn4n3)c2)cc1F returned HepG2 viability 4%, DT40 TDP1 CPT 2.3µM*, DT40 TDP1 no CPT 2.3µM*, IL1B secr inh 73, TDP1 block 4% and TGFb SMAD3 inh 0%.
Screening O=C(CSc1n[nH]c(-c2ccccc2)n1)N1CCN(c2ccc(F)cc2)CC1 returned HepG2 viability 7%, DT40 TDP1 CPT inconclusive, DT40 TDP1 no CPT 23µM*, TDP1 block 5% and TGFb SMAD3 inh 19%.
